Screens from PubChem.
GRK2 inh: compounds blocking aptamer binding on GRK2 – biochemical, human GRK2, bead flow cytometry, HTS, primary screen. Beta-adrenergic receptor kinase 1 (Homo sapiens), P25098. FAM-aptamer displacement from GRK2. inhibition of aptamer binding, % at 10 µM. 330,000 compounds, 0.59% hits. AID 488847, 2010;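 active = inhibition of aptamer binding above 40%, roughly 3 SD of noise, on plates passing a quality check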;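 note: median bead fluorescence of bound FAM aptamer so fluorescent compounds give negative values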
Target sequence (P25098 whole entry, looked up): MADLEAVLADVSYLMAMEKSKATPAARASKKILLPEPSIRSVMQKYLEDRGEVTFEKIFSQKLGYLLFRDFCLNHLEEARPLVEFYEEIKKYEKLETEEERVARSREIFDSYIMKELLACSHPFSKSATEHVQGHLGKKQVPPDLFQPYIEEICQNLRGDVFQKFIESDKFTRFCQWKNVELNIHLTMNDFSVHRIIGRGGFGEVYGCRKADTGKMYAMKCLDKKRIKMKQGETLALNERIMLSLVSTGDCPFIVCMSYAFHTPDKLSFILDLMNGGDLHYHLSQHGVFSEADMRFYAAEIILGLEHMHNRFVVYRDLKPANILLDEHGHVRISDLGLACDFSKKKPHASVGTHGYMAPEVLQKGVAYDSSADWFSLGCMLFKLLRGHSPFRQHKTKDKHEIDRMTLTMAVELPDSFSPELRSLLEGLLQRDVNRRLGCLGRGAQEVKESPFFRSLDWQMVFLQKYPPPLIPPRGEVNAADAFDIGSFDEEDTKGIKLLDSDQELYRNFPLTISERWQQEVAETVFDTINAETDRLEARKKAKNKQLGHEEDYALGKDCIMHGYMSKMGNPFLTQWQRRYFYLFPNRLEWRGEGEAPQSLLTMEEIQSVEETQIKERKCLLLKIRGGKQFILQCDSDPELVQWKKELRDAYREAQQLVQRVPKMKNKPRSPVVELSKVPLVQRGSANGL
MIN6 prolif: inducers of MIN6 beta-cell proliferation, primary screen, ATP luminescence, uHTS; MIN6 cells proliferation, ATPlite luminescence, 48 h; cells starved in 0.2% serum; 100% = growth in 10% serum; proliferation, % at 10 µM; 330,000 compounds, 0.29% hits;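 active = compounds whose signal lies at least 3.5 SD above the mean of all wells on their plate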
Platelet DG rel: inhibitors of platelet dense granule secretion, primary screen, cell-based, MLPCN, human platelets; inhibition, %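 (compounds screened at 7.5 µM in platelet-rich plasma)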; 300,000 compounds, 0.22% hits; human platelet-rich plasma, SFLLRN dense granule ATP release, luminescence; AID 1663, 2009;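 active = mean replicate score, as percent of positive control, at or above 50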
NTR1 agonist: agonists of human NTR1, primary screen, imaging, U2OS cells, beta-arrestin-GFP, high content | NTR1-U2OS beta-arrestin-GFP spot imaging, agonist mode | activation, % at 20 µM | 330,000 compounds, 0.17% hits;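 active = activation at or above 40% of the spot to cytoplasm intensity ratio, with at least 20 cells analyzed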
Hits are given with their value; 0 = inactive; - = no result given. A selection: hits, their analogues and other compounds. The true share with any hit is near 1.2%.

SMILES | GRK2 inh | MIN6 prolif | Platelet DG rel | NTR1 agonist
COc1cc(OC)cc(N(C(=O)c2snc(C(N)=O)c2N)C(C(=O)NCC2CCCO2)c2ccc(C)o2)c1 (configuration not stated) | 0 | 0 | 0 | 0
COc1cc2c(cc1OC)-c1cc(NC3CCCCC3)nc(=O)n1CC2 | 0 | 0 | 65 | 0
CCOC(=O)c1c(C)[nH]c(C(=O)C(C)OC(=O)c2oc3ccccc3c2COC)c1C (configuration not stated) | 0 | 0 | 73 | 0
O=C1NC(=O)C2(CCC(C(=O)O)C2)N1 (configuration not stated) | 0 | 0 | 50 | 0
Cc1ccc(N/C(=C\C(=O)c2ccccc2)C(=O)O)cc1 | 0 | 7.1 | 0 | 0
Cc1cccc(C)c1NC1=NCCCCC1 | 0 | 0 | 0 | 0
N/C(=N\OC(=O)/C=C/c1ccccc1)c1cccnc1 | 0 | 0 | 0 | 0
CCOc1ccccc1CN1CCN(C/C=C/c2ccc(OC)cc2)CC1CCO (configuration not stated) | 0 | 0 | 0 | 0
CC(=O)Nc1ccc(Oc2cnc3ccccc3n2)cc1 | 0 | 0 | 0 | 0
O=C(NCc1ccc2c(c1)OCO2)C1CCCCC1 | 0 | 0 | 0 | 0
CSc1ccc(/C=C(/NC(=O)c2ccccc2)C(=O)NCCN2CCOCC2)cc1 | 0 | 0 | 0 | 0
Cc1cc(C(F)(F)F)nc2c(Cl)c(C(C)(C)C)nn12 | 0 | 0 | 0 | 0
CC(C)Oc1ccc(CNC(=O)CC(c2ccccc2)c2cc(Cl)ccc2O)cc1 (configuration not stated) | 0 | 0 | 0 | 51
OC[C@@H](O)[C@@H](O)[C@H](O)[C@H](O)CO | 0 | 0 | 0 | 0
COc1ccc2c(CC(=O)OCC(=O)Nc3ccc(C)cc3)coc2c1 | 44 | 0 | - | 0
COc1ccccc1C(CC(=O)Nc1ccc(Cl)cc1)c1ccc(OC(C)C)cc1 (configuration not stated) | 0 | 0 | 0 | 0
Cc1cnc(C(=O)NNC(=O)c2ccc(Br)cc2)cn1 | 0 | 0 | 0 | 0
Cc1ccc(-c2cc(C(=O)NCc3ccco3)c3ccccc3n2)o1 | 0 | 0 | 56 | 0
CCCc1cc(C(=O)O)c2ccccc2n1 | 0 | 0 | 0 | 0
CCNC(=S)NNC(=O)c1cc(-c2ccc(OCC)cc2)nc2ccccc12 | 0 | 0 | 103 | 0
CC(/C=N/n1c(-c2cccnc2)n[nH]c1=S)=C\c1ccccc1 | 0 | 0 | 0 | 0
CCOC(=O)c1oc2ccccc2c1NC(=O)COc1ccc(F)cc1 | 0 | 9.7 | 0 | 0
CCc1noc(C)c1C(=O)N1CCN(S(=O)(=O)c2cc(C)ccc2C)CC1 | 0 | 0 | 0 | 0
CCOc1ccc(N2CC(C(=O)Nc3cc(OCC)c(N4CCOCC4)cc3OCC)CC2=O)cc1 (configuration not stated) | - | 0 | - | 0
COC(=O)c1c(NC(=O)Cc2cccs2)sc2c1CCCC2 | 0 | 0 | 0 | 0
SMILES | GRK2 inh | MIN6 prolif | Platelet DG rel | NTR1 agonist
COc1ccc(NC(=O)CN(C)C(=O)c2cc3c(s2)CCC3)cc1 | 63 | 0 | 0 | 0
Cc1cc2ccccc2nc1SCC(=O)N1c2ccccc2CC1C (configuration not stated) | 0 | 0 | 67 | 0
COc1cc2c(cc1OC)-c1cc(NC3CCCCCCC3)nc(=O)n1CC2 | 0 | 0 | 135 | 0
Cc1cc(=O)oc2cc(OCC(=O)Nc3cccc(S(=O)(=O)N(C)C)c3)ccc12 | 56 | 0 | 0 | 0
COc1ccc(N2CCN(S(=O)(=O)CCNC(=O)C3CC3)CC2)cc1 | 0 | 0 | 0 | 0
COc1ccc(Cn2c(/C=C/c3ccccc3)nc3ccccc32)cc1 | 0 | 0 | 0 | 0
COc1ccc2c(c1)[nH]c1c(N3CCN(Cc4ccc5c(c4)OCO5)CC3)ncnc12 | 0 | 0 | 0 | 43
CC(C)OP(=O)(c1ccc(N(C)C)cc1)C(O)c1ccncc1 (configuration not stated) | 0 | 0 | 0 | 0
O=C1NC(=O)/C(=C/c2ccc(-c3cc(C(=O)O)ccc3Cl)o2)S1 | 0 | 0 | 0 | 0
CNC(=O)CSc1nc2ccccc2c(=O)n1C1CCCCC1 | 0 | 0 | 0 | 0
CC(O)CNc1ccc(-c2n[nH]c(=O)c3ccccc23)cc1[N+](=O)[O-] (configuration not stated) | 0 | 0 | 0 | 0
Nc1c2c(nc3ccccc13)CCCC2 | 0 | 0 | 0 | 0
COc1ccccc1C(=O)COC(=O)c1cc(S(=O)(=O)N2CCCCC2)ccc1N1CCOCC1 | 0 | 0 | 0 | 0
COc1cc(C(=O)NNC(=O)/C=C/c2ccco2)cc(OC)c1OC | 42 | 0 | - | 0
N/C(=N\OC(=O)c1ccc(F)cc1)c1nonc1N | 0 | 0 | 0 | 0
Cc1nnc(NC(=O)c2cc(-c3ccco3)nc3ccccc23)s1 | 91 | 0 | 0 | 0
CCCCOc1ccccc1C1C(C(=O)OC)=CN(CC)C=C1C(=O)OC | 0 | 0 | 51 | 0
O=C(Nc1cccc(F)c1)C1CCN(C(=O)Cc2ccccc2)CC1 | 0 | 0 | 51 | 0
COc1ccccc1C(=O)Nc1ccc2c(c1)CCCN2C(=O)c1ccccc1 | 0 | 0 | 54 | 0
Cc1nonc1C(=O)N/N=C/c1ccc(O)c(O)c1 | 0 | 0 | 67 | 0
Cc1ccccc1NC1=C/C(=N\S(=O)(=O)c2cccs2)c2ccccc2C1=O | 0 | 0 | 0 | 40
CSc1ccc(/C=C/C(=O)c2c(O)cc(C)oc2=O)cc1 | 0 | 0 | 0 | 0
COc1ccc(/C=N/NC(=O)CCOc2ccccc2C)cc1OC | 0 | 0 | 0 | 0
O=C(O)CCCNC(=O)Nc1ccccc1 | - | 0 | 0 | 0
N/C(=N\OCc1ccc([N+](=O)[O-])cc1)c1ccccn1 | 0 | 0 | 63 | 0
SMILES | GRK2 inh | MIN6 prolif | Platelet DG rel | NTR1 agonist
O=c1[nH]c2c(s1)C=Nc1ccccc1N2 | 0 | 0 | 77 | 0
COc1cc2c(cc1OC)-c1cc(NC3CC3)nc(=O)n1CC2 | 0 | 0 | 0 | 0
CCOC(=O)c1c(NC(=O)CSc2nnc(-c3ccccc3)o2)sc(C(C)=O)c1C | 0 | 0 | 0 | 0
O=C(Nc1nc2ccccc2s1)c1cc(-c2ccco2)nc2ccccc12 | 0 | 0 | 0 | 0
C/C(=N\NC(=O)c1nnn(-c2nonc2N)c1-c1cccs1)c1cccc(O)c1 | 0 | 0 | 0 | 0
CCN(CC)S(=O)(=O)c1ccc(N2CCCC2)c(NC(=O)C2=COCCO2)c1 | 0 | 0 | 0 | 0
O=C(C=C=Nc1ccccc1)C(=O)N=C=Cc1ccccc1 | 0 | 0 | 53 | 0
Clc1ccccc1Nc1nnc(-c2ccncc2)s1 | 0 | 0 | 69 | 0
CCOC(=O)c1c(NC(=O)C2C3C=CC(C3)C2(C)C(=O)O)sc2c1CCCC2 (configuration not stated) | 64 | 0 | 0 | 0
CCN(C[C@H]1N[C@@](C)(C(=O)OC)[C@H]2C(=O)N(C)C(=O)[C@@H]12)C(=O)COc1ccccc1 | 0 | 0 | - | 0
